Results published in PMC5540273 (PLoS ONE, 2017).

Key:
Conditions in all cases: concentration: 1 μM, replicates: in singlicate; n = 1
TAK1 = system: T1, TAK1
T1 construct: gene MAP3K7

TAOK1 = system: TAOK1
TAOK2 = system: TAOK2
TAOK3 = system: TAOK3
TBK1 = system: TBK1
TEC = system: TEC
TESK1 = system: TESK1
TGFBR1 = system: TGFBR1
TGFBR2 = system: TGFBR2
TIE1 = system: TIE1
TIE2 = system: T2, TIE2
T2 construct: gene TEK

TLK1 = system: TLK1
TLK2 = system: TLK2
TNIK = system: TNIK
TNK1 = system: TNK1
TNK2 = system: TNK2
TNNI3K = system: TNNI3K
TRKA = system: T3, TRKA
T3 construct: gene NTRK1

TRKB = system: TRKB
TRKC = system: T4, TRKC
T4 construct: gene NTRK3
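Note: KINOMEscan kinase panel screen.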

Row | Structure (SMILES) | %Inh (TAK1) | %Inh (TAOK1) | %Inh (TAOK2) | %Inh (TAOK3) | %Inh (TBK1) | %Inh (TEC) | %Inh (TESK1) | %Inh (TGFBR1) | %Inh (TGFBR2) | %Inh (TIE1) | %Inh (TIE2) | %Inh (TLK1) | %Inh (TLK2) | %Inh (TNIK) | %Inh (TNK1) | %Inh (TNK2) | %Inh (TNNI3K) | %Inh (TRKA) | %Inh (TRKB) | %Inh (TRKC)
1 | COc1cc(Nc2ccnc3ccc(C(F)(F)F)cc23)cc(OC)c1OC [GW577382] | 0% | 0% | 0% | 0% | 4% | 0% | 52% | 8% | 9% | 0% | 0% | 6% | 0% | 0% | 14% | 16% | 24% | 48% | 0% | 14%
2 | COc1cc(OC)cc(-c2cc3cnc(N)nc3nc2NC(=O)NC(C)(C)C)c1 | 42% | 0% | 0% | 0% | 0% | 0% | 13% | 0% | 7% | 33% | 18% | 0% | 0% | 0% | 14% | 100% | 0% | 0% | 0% | 0%
3 | COc1cc2ncn(-c3cc(OCCCc4ccccc4)c(C(N)=O)s3)c2cc1OC [GSK205189] | 0% | 0% | 0% | 0% | 15% | 0% | 4% | 0% | 0% | 22% | 0% | 0% | 0% | 22% | 12% | 7% | 0% | 55% | 0% | 24%
4 | Cn1c(=O)c(F)c(Nc2ccc(I)cc2F)c2c(=O)n(OC[C@H](O)CO)cnc21 | 0% | 0% | 27% | 0% | 52% | 30% | 31% | 20% | 13% | 0% | 9% | 0% | 0% | 0% | 29% | 0% | 4% | 0% | 0% | 0%
5 | CCS(=O)c1ccc(-c2coc3ccc(-c4nnc(C)o4)cc23)cc1 (centres unmarked) | 21% | 0% | 0% | 0% | 2% | 0% | 0% | 4% | 9% | 0% | 10% | 17% | 0% | 12% | 0% | 3% | 0% | 28% | 5% | 5%
6 | CCCC(=O)Nc1n[nH]c2ncc(-c3cccc4ccccc34)cc12 [SB-642057] | 0% | 0% | 1% | 1% | 27% | 15% | 40% | 14% | 49% | 0% | 0% | 32% | 100% | 0% | 0% | 4% | 5% | 0% | 0% | 0%
7 | Cc1nc(N(C)[C@H]2CN(C(=O)CC#N)CC[C@H]2C)c2cc[nH]c2n1 | 6% | 10% | 0% | 0% | 0% | 4% | 0% | 0% | 0% | 1% | 3% | 3% | 7% | 0% | 3% | 11% | 0% | 17% | 0% | 0%
8 | COc1ccc(-n2cnc3c(N)ncnc32)cc1 [SKF-97236] | 30% | 20% | 1% | 21% | 9% | 0% | 3% | 0% | 23% | 23% | 18% | 0% | 0% | 18% | 0% | 0% | 18% | 61% | 9% | 0%
9 | CCC(=O)c1c(-c2ccccc2)c2cc(Cl)ccc2c(=O)n1Cc1cc(S(C)(=O)=O)n(CCC(C)(C)O)n1 | 31% | 9% | 0% | 0% | 20% | 6% | 21% | 6% | 19% | 16% | 5% | 1% | 0% | 2% | 28% | 0% | 13% | 0% | 0% | 31%
10 | CC(C)(C)c1ccc(C(=O)Nc2cn3cc(-c4ccccc4)ccc3n2)cc1 | 0% | 0% | 4% | 0% | 38% | 19% | 8% | 0% | 8% | 0% | 0% | 8% | 0% | 18% | 0% | 6% | 6% | 0% | 7% | 3%
